In PubChem BioAssay AID1626 (SRMLSC, 2009):
Among all 220,000 compounds or so, about 2,000 (0.91%) were called active. Not shown: some 2% with an inconclusive outcome. Not all results are given here. Results with a measured potency or affinity are listed apart. A number with no mark means an inactive call. Rule as the data show it: inconclusive = inhibition above about 80% without an active follow-up result; inactive = below that; test concentration not stated here.

Test: M. tuberculosis H37Rv growth inhibitors, H37Rv strain (AID 1626);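 also: bacteria incubated seven days before Alamar blue readout; 0% = bacteria only wells and 100% = bacteria with antibiotic wells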
Settings: hits give high values, concentration not given here

In order of rising inhibition:
1. COC(=O)c1cccc(NC(=O)CCCOc2cccc(C)c2)c1  -9.57%
2. Cc1ccc(CNC(=O)CSc2nc(C)cc(C)c2C#N)cc1  -9.02%
3. COc1ccc(C(=O)Nc2ccc(N3CCN(c4ccc(OC)cc4)CC3)c(C#N)c2)cc1  -7.83%
4. Cc1cc(=O)oc(C)c1C(=O)Nc1cccc(F)c1  -6.13%
5. CC(=O)Nc1ccc2c(CSc3nnc(-c4cccnc4)n3-c3ccc(C)cc3C)cc(=O)oc2c1  -5.62%
6. CC(=O)COC(=O)CNC(=O)c1ccc(Br)cc1  -5.11%
7. COc1cc2nc(SCc3ccc(C(F)(F)F)cc3)n(Cc3cccs3)c(=N)c2cc1OC  -5.09%
8. CNC(=S)Nc1cccc(C(C)=O)c1  -3.56%
9. O=C(CCCCCNC(=S)Nc1ccccc1)C[N+](=O)[O-]  -1.95%
10. COc1ccc(-n2c(=S)[nH]c3cc(C(=O)NCCCN4CCCC4=O)ccc3c2=O)cc1OC  -1.47%
11. COc1ccc(NC(=O)CCOc2ccccc2)c(OC)c1  -0.51%
12. COCCCn1c(SCc2ccccc2)nc2cc(OC)c(OC)cc2c1=N  0.99%
13. C/C(=N\NC(=O)C1(C)NC(C)(C)Cc2ccccc21)c1ccccc1 (stereo not drawn)  1.17%
14. CN(C)c1cc(-c2cccc([N+](=O)[O-])c2)oc(=O)c1Cl  1.64%
15. COCCCn1c(SCc2ccc(OC)cc2)nc2cc(OC)c(OC)cc2c1=N  1.79%
16. Cc1[nH]n2c(=O)c3c(nc2c1-c1ccccc1)CCC3  3.85%
17. Cc1cccc(N(Cc2cc3ccccc3[nH]c2=O)C(=O)c2ccco2)c1C  4.31%
18. Cc1c(-c2ccccc2)[nH]n2c(=O)c3c(nc12)CCCC3  6.84%
19. COCCCn1c(SCc2cccc(OC)c2)nc2cc(OC)c(OC)cc2c1=N  6.91%
20. COc1ccc(C[C@@H]2CN3C(=NC[C@@H]3C)N2C[C@H](C)NC(=O)c2ccc(C)c(Br)c2)cc1  8.27%
21. COc1cc2nc(SCc3ccc(F)cc3)n(Cc3cccs3)c(=N)c2cc1OC  8.63%
22. COc1cc2nc(SCc3ccc(Cl)cc3Cl)n(Cc3cccs3)c(=N)c2cc1OC  11.9%
23. Cc1ccc(C(=O)NCCN2C3=NC[C@H](Cc4ccc(O)cc4)N3C[C@H]2Cc2ccc(O)cc2)cc1Br  13.6%
24. Cc1ccc(N=C2NC(=O)/C(=C/c3cccnc3)S2)c(C)c1  20.4%
25. Cc1ccc(C(=O)N[C@@H](C)CN2C3=NC[C@H](Cc4ccccc4)N3C[C@H]2Cc2ccc(O)cc2)cc1Br  21.4%
26. Cc1ccc(C(=O)NCCN2C3=NC[C@@H](Cc4ccccc4)N3C[C@H]2Cc2ccc(O)cc2)cc1Br  40.7%
27. COc1ccc(-c2nc(Cn3c(SCc4cccc(F)c4)nc4ccncc43)c(C)o2)cc1OC  55.2%
28. COc1ccc(-c2nc(Cn3c(SCc4ccc(F)cc4)nc4ccncc43)c(C)o2)cc1OC  67.8%
